This passage reports outcome, Potency and max activation results from PubChem BioAssay (Tox21).

Assay [1] addresses Thyrotropin-releasing hormone receptor (Homo sapiens) (UniProt P34981). The experiment in a line: qHTS assay to identify small molecule agonists of the thyrotropin-releasing hormone receptor (TRHR) signaling pathway (AID 1346891; calls by dose curve;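 note: HEK293 cells expressing TRHR with calcium dye readout; series mostly up to about 58 µM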). The method in brief:
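Cells: TRHR-Hek293, seeded and incubated 18 h. Dye loading: 2 h at 37 °C. Compound added from DMSO stock by pin tool. Read-out: kinetic calcium fluorescence over 3 min.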
(In qHTS, concentration-response curves come from the screen itself.)

A short description of assay [2]: Human pregnane X receptor (PXR) small molecule agonists, qHTS cell viability counter screen (AID 1346977). Note: nearly all actives have a fitted effect of over 50% in size. The method in brief: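 Cytotoxicity counter screen run in the same wells as the PXR luciferase assay, using PXR-Luc HepG2 cells in charcoal-stripped serum medium. Viability: CellTiter-Fluor fluorescence after 24hr compound treatment.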
Assay [3] in a line: Caspase-3/7 induction in HepG2 cells by small molecules, qHTS assay (AID 1346978). Note: nearly all actives have a fitted effect of over 15% in size. The essentials:
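Wild-type HepG2 cells (2,000/well) were settled 5 h at 37 C, 5% CO2, then exposed to compounds in DMSO for 17 h. Caspase-3/7 activity was read by luminescence 30 min after adding Caspase-Glo 3/7 reagent at room temperature.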

The nature of assay [4]: Caspase-3/7 induction in CHO-K1 cells by small molecules, qHTS cell viability counter screen (AID 1346979). Note: nearly all actives have a fitted effect of over 35% in size. The method in brief: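 Cytotoxicity counter screen run in parallel with the caspase-3/7 assay: CHO-K1 cells, 16hr compound treatment at 37C, then CellTiter-Fluor for 1hr before fluorescence reading.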
Assay [5] is described as follows: Caspase-3/7 induction in CHO-K1 cells by small molecules, qHTS assay (AID 1346980). Note: nearly all actives have a fitted effect of over 15% in size. The method in brief:
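Wild-type cells were seeded at 1,500 per well and settled 5 hr at 37 C, 5% CO2, then exposed to DMSO-dissolved compounds for 17 hr. Caspase-Glo 3/7 reagent was added, and luminescence was read after 30min at room temperature.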

A short description of assay [6]: Caspase-3/7 induction in HepG2 cells by small molecules, qHTS cell viability counter screen (AID 1346981). Note: series mostly up to about 92 µM; nearly all actives have a fitted effect of over 30% in size. The essentials:
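After a 5-hr attachment period at 37 C and 5% CO2, wild-type HepG2 cells received compounds in DMSO. Sixteen hours later CellTiter-Fluor was dispensed and the fluorescent signal quantified after a further hour.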

The target of assay [7] is Nuclear receptor subfamily 1 group I member 2 (Homo sapiens) (UniProt O75469). The experiment in a line: Human pregnane X receptor (PXR) small molecule agonists, qHTS assay (AID 1346982). Note: nearly all actives have a fitted effect of over 35% in size. The method in brief:
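Tox21 qHTS; PXR-Luc HepG2; compounds pinned from DMSO; 24 hr, 37 C; ONE-Glo luciferase detection, 30 min room temperature.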

Assay [8] has as its target Acetylcholinesterase (Homo sapiens) (UniProt P22303). The experiment in a line: Acetylcholinesterase (AChE) small molecule antagonists: colormetric cell-based qHTS assay (AID 1347395; calls by dose curve; note: nearly all actives have a fitted effect of over 30% in size). The essentials:
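Cells (SH-SY5Y, 2,000 per well) are seeded and left overnight at 37 C. Compound is added for 30 min, then DTNB and acetylthiocholine for a further 90 min at 37 C before absorbance-based thiocholine detection.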

Assay [9] has the same target. Put plainly: Acetylcholinesterase (AChE) small molecule antagonists: enzyme-based qHTS assay (AID 1347397; calls by dose curve; note: nearly all actives have a fitted effect of over 55% in size). The settings on record: Potency: AChE enzyme activity inhibition; outcome: AChE enzyme activity inhibition. The essentials:
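Tox21 library chemicals are tested in qHTS format against recombinant human AChE. The enzyme, dispensed at 50 mU/mL, sits with compound for 30 min at room temperature. A DTNB–acetylthiocholine cocktail follows, and colour is read after 10 min.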

For assay [10] the target is unchanged. The experiment in a line: Acetylcholinesterase (AChE) small molecule antagonists: fluorescence cell-based qHTS assay (AID 1347398; calls by dose curve; note: nearly all actives have a fitted effect of over 50% in size). To be noted: Potency: AChE activity; outcome: AChE activity. The essentials: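 Cellular AChE inhibition: SH-SY5Y cells treated with test chemical for 30 min at 37 C, then acetylthiocholine hydrolysis followed over 40 min at room temperature via thiocholine-reactive Thiolite Green fluorescence (490/520 nm).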

The target is the same in assay [11]. The experiment in a line: Acetylcholinesterase (AChE) small molecule antagonists: enzyme-based qHTS assay with human liver microsomes (AID 1347399; calls by dose curve; note: nearly all actives have a fitted effect of over 60% in size). The settings on record: Potency: qHTS inhibition; outcome: qHTS inhibition. The method in brief: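 Recombinant human AChE (50 mU/mL in the enzyme mix) and human liver microsomes (0.25 mg/mL final) were preincubated with compound and NADPH (0.25 mg/mL final) for 30 min at 37 C. Acetylthiocholine/DTNB was then added; thiocholine was read colorimetrically after 10 min at room temperature.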

Assay [12] deals with Cytochrome P450 2C19 (Homo sapiens) (UniProt P33261). Put plainly: Cytochrome P450 Family 2 Subfamily C Member 19 (CYP2C19) small molecule antagonists: luciferase reporter qHTS assay (AID 1671197). Note: nearly all actives have a fitted effect of over 65% in size. Note: potency is the fitted concentration of half-maximal effect. The method in brief: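 CYP2C19 P450-Glo, 1536-well qHTS. Cpd + enzyme/proluciferin substrate 10 min RT; + NADPH regen, 37C 1 h; stop with luciferin detection reagent, 20 min RT, luminescence (RLU). Pos ctrl ketoconazole.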
Cytochrome P450 2C19 (Homo sapiens), sequence (P33261 whole entry, looked up): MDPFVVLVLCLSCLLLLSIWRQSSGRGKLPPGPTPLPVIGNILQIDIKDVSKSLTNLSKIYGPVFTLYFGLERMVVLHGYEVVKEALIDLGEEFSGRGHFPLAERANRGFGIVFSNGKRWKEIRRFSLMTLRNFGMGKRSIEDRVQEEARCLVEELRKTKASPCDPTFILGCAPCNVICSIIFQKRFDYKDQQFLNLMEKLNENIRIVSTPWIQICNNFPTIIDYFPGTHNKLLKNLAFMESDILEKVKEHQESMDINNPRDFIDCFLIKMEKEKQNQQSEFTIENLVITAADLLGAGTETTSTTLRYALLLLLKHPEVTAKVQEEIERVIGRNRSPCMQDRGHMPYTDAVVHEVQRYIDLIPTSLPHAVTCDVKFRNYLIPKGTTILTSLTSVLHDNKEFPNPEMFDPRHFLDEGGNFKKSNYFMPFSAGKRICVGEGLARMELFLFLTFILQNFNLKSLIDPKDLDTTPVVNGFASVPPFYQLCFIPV

The target of assay [13] is Cytochrome P450 2C9 (Homo sapiens) (UniProt P11712). Put plainly: Cytochrome P450 Family 2 Subfamily C Member 9 (CYP2C9) small molecule antagonists: luciferase reporter qHTS assay (AID 1671198). Note: series mostly up to about 120 µM; nearly all actives have a fitted effect of over 50% in size. The method in brief: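 CYP2C9 activity was measured with a P450-Glo proluciferin substrate. Enzyme–substrate mix was held with compound for 10 min at room temperature, then NADPH regeneration solution was added for 1 h at 37C. Luciferin product was read as luminescence.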
Cytochrome P450 2C9 (Homo sapiens), sequence (P11712 whole entry, looked up): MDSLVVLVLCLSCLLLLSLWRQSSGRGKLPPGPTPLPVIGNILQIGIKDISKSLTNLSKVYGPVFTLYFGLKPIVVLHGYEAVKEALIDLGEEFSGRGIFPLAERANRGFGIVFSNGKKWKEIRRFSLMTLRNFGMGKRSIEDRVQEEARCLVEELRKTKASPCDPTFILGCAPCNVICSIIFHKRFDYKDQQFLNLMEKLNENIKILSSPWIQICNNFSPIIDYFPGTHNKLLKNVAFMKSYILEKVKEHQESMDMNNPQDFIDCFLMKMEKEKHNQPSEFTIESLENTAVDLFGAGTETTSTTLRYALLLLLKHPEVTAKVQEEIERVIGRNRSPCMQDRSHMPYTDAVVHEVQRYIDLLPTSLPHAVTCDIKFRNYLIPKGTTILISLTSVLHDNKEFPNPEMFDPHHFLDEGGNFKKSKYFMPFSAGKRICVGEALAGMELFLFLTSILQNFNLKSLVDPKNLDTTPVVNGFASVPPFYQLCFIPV

For assay [14], the target named is Cytochrome P450 1A2 (Homo sapiens) (UniProt P05177). Put plainly: Cytochrome P450 Family 1 Subfamily A Member 2 (CYP1A2) small molecule antagonists: luciferase reporter qHTS assay (AID 1671199). Note: nearly all actives have a fitted effect of over 50% in size. Note: potency is the fitted concentration of half-maximal effect. The method in brief:
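Room-temperature CYP1A2 reaction with proluciferin substrate: compounds added from DMSO, 10 min preincubation, NADPH regeneration for 1 h. Luciferin detection reagent then added; luminescence recorded as RLU.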
(A reporter such as luciferase makes a cellular process visible.)

Assay [15] addresses Voltage-gated inwardly rectifying potassium channel KCNH2 (Homo sapiens) (UniProt Q12809). The experiment in a line: Human Ether-a-go-go-Related Gene (hERG) channel small molecule antagonists: fluorescence cell-based qHTS assay (AID 1671200). Note: nearly all actives have a fitted effect of over 50% in size. Note: potency is the fitted concentration of half-maximal effect. The method in brief: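 Fluorescence at 540 nm emission (480 nm excitation) was recorded kinetically for 2 min at 1-second intervals once the thallium-containing stimulus reached cells previously loaded with FluxOR II dye.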
On the technique in general: The hERG channel carries a current that helps repolarise heart muscle cells.

Assay [16] addresses Cytochrome P450 3A4 (Homo sapiens) (UniProt P08684). Put plainly: Cytochrome P450 Family 3 Subfamily A Member 4 (CYP3A4) small molecule antagonists: luciferase reporter qHTS assay (AID 1671201). The method in brief: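 qHTS, 1536-well. CYP3A4 + proluciferin substrate, cpd 10 min RT → NADPH regen 1 h RT → detection reagent 20 min → luminescence (RLU). Ketoconazole positive control.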

In assay [17] the target is Cytochrome P450 2D6 (Homo sapiens) (UniProt P10635). The experiment in a line: Cytochrome P450 Family 2 Subfamily D Member 6 (CYP2D6) small molecule antagonists: luciferase reporter qHTS assay (AID 1671196). Note: nearly all actives have a fitted effect of over 50% in size. Note: potency is the fitted concentration of half-maximal effect. The method in brief:
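Room-temperature luminescent CYP2D6 activity assay: compound preincubated 10 min with enzyme–substrate mix, NADPH-initiated reaction 1 h, detection reagent 20 min before reading.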

The target in assay [18] is Nuclear receptor subfamily 1 group I member 2 (Rattus norvegicus) (UniProt Q9R1A7). Put plainly: Rat pregnane X receptor (rPXR) activation by small molecules, qHTS assay (AID 1346983). Note: nearly all actives have a fitted effect of over 20% in size. To be noted: rPXR luciferase reporter cells, One-Glo luminescence, 24 h; hits give high values. The essentials: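 Cell-based rPXR luciferase reporter assay, 2,000 cells per well, rested 5hr at 37 C before compound addition in DMSO, then 24 hr at 37 C. One-Glo reagent was added and luminescence read after 30 min at room temperature.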
Nuclear receptor subfamily 1 group I member 2 (Rattus norvegicus), sequence (Q9R1A7 whole entry, looked up): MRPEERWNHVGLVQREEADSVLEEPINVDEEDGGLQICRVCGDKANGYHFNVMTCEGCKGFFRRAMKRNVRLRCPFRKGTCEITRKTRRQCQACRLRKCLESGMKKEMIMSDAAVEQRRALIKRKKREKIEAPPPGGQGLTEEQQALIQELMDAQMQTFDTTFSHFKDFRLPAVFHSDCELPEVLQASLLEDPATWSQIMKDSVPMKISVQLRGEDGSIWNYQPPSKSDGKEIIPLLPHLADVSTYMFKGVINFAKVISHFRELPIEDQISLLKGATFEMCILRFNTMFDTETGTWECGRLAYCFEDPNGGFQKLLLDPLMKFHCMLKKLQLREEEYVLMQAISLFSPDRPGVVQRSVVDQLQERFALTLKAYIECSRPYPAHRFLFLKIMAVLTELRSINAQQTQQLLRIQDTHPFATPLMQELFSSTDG

The target in assay [19] is Nuclear receptor subfamily 1 group I member 2 (Homo sapiens) (UniProt O75469). Put plainly: Human pregnane X receptor (PXR) activation by small molecules, qHTS assay (AID 1346985). Note: nearly all actives have a fitted effect of over 40% in size. The essentials: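 DPX-2 cells (HepG2 co-transfected with a PXR response element and a CYP3A4-promoter luciferase construct) were seeded at 2,000 per well, rested 5 hr at 37C, then exposed to DMSO-dissolved compounds for 24 hr. Activation was read as luciferase luminescence.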
Nuclear receptor subfamily 1 group I member 2 (Homo sapiens), sequence (O75469 whole entry, looked up): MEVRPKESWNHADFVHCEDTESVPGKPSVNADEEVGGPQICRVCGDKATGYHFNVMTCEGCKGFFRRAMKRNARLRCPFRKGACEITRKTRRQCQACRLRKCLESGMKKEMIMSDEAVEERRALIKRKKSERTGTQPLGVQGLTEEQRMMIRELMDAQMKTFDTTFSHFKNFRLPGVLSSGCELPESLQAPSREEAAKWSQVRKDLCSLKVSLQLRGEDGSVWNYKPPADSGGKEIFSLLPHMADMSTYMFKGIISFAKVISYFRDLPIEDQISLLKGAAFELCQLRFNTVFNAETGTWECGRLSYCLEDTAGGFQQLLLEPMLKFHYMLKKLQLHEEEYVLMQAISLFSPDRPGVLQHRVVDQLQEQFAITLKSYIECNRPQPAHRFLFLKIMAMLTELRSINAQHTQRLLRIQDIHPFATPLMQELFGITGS

Molecules are shown by their SMILES. Records with an inconclusive call do not appear. Calls of active or inactive are those of the source. Unless noted, calls come from the whole dose curve; as a rule, active = well fitted curve in the direction sought with a large enough effect in the repeat runs; inconclusive = weak or mixed curves; inactive = no such curve, though single readings can be large; an effect the other way counts as inactive or inconclusive.
% is set by controls: 0 for no effect and ±100 for the full control effect.

Acetylcholinesterase (Homo sapiens), sequence (P22303 whole entry, looked up): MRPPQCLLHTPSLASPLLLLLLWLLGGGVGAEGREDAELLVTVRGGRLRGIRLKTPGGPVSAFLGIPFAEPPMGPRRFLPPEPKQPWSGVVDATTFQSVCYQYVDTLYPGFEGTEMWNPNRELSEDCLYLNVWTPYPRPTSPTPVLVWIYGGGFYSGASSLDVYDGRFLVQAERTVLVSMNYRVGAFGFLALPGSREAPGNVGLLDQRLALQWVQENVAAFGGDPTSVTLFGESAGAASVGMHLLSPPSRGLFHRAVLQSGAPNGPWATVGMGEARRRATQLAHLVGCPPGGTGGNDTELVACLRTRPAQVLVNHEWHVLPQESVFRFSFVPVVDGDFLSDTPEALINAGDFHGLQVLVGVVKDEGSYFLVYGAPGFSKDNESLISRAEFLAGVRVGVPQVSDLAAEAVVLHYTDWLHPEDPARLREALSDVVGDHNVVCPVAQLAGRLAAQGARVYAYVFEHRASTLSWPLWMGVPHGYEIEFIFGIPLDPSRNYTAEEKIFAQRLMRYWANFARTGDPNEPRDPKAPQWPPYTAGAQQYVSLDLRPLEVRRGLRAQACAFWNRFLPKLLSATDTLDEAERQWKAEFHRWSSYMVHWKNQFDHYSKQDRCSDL
Voltage-gated inwardly rectifying potassium channel KCNH2 (Homo sapiens), sequence (Q12809 whole entry, looked up): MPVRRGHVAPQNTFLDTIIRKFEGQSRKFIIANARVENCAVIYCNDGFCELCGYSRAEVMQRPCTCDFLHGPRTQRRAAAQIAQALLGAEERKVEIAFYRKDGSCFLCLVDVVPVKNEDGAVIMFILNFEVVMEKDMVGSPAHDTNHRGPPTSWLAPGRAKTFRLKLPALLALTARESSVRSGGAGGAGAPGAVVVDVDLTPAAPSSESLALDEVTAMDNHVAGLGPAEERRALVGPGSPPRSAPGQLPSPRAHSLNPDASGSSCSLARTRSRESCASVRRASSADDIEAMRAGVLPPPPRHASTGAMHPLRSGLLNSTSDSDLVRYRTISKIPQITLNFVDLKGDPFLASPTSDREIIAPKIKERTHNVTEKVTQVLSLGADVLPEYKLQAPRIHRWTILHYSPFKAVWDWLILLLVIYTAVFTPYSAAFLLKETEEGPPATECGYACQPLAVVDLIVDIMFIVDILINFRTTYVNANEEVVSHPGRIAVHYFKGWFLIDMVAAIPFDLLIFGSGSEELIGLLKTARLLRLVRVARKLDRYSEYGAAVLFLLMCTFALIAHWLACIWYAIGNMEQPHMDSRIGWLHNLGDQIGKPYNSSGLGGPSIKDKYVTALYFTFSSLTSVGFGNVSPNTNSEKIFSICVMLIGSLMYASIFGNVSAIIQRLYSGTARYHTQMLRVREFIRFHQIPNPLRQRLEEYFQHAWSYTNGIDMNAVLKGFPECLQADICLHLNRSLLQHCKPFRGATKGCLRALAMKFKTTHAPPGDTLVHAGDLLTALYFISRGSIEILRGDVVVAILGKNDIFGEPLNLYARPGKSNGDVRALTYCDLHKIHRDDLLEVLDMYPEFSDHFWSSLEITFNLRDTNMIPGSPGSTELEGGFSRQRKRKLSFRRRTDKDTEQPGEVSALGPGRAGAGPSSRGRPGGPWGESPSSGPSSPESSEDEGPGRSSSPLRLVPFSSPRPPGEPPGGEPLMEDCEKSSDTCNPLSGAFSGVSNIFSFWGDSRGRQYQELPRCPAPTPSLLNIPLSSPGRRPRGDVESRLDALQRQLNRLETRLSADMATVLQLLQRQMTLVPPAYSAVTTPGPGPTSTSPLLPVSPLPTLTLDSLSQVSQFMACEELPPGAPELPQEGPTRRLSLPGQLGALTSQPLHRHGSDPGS
Cytochrome P450 3A4 (Homo sapiens), sequence (P08684 whole entry, looked up): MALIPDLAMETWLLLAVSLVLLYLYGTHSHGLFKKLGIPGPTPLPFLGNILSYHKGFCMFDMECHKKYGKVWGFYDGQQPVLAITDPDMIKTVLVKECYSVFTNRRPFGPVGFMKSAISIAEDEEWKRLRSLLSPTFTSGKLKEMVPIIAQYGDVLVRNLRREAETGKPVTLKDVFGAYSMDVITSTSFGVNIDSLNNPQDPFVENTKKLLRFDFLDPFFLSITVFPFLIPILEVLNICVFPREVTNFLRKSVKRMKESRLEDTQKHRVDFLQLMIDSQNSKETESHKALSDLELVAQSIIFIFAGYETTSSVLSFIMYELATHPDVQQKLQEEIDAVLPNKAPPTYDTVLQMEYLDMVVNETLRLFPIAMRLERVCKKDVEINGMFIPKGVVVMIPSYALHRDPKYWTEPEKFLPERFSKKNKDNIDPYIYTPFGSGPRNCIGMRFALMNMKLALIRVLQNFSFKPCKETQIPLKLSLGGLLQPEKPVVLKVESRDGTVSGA
Cytochrome P450 2D6 (Homo sapiens), sequence (P10635 whole entry, looked up): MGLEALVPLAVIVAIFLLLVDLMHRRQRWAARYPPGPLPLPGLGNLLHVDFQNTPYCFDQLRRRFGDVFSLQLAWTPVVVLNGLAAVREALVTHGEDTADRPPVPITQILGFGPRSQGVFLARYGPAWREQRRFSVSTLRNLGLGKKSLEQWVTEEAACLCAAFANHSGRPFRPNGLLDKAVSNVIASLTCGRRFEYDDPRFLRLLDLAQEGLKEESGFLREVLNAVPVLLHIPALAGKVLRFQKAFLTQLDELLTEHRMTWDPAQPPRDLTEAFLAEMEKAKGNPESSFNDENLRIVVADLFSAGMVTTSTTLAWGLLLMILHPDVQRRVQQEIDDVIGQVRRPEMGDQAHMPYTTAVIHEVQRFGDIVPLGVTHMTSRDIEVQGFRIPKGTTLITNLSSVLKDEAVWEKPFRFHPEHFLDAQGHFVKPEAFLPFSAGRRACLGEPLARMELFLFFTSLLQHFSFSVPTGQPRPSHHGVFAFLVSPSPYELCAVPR
Thyrotropin-releasing hormone receptor (Homo sapiens), sequence (P34981 whole entry, looked up): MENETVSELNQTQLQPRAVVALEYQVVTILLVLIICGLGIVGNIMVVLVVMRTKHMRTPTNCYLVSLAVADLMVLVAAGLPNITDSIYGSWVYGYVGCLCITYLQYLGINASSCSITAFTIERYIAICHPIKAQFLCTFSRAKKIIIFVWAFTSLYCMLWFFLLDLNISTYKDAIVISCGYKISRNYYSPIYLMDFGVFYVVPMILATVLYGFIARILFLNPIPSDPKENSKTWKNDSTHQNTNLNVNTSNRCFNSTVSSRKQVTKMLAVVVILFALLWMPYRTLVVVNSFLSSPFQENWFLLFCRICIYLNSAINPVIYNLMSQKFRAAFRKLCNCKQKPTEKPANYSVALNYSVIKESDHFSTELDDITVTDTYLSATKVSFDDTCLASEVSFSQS

As for `COc1cc(CC(C)N)cc(OC)c1OC` (stereo not given), the molecule was classed as inactive in assay [1], in [3] and in assay [5]. In addition, the Potency result in assay [2], in assay [4], in assay [6], in assay [7], in [8] and in [9] was “inactive” each time. The Potency result in [10], in [11], in assay [12], in [13], in assay [15] and in assay [16] was “inactive” each time. Moreover, the Potency in assay [14] was 43.2 µM (active).

Regarding `CCOc1cc(OP(=S)(OC)OC)nc(CC)n1`, the outcome in [1], in assay [3] and in assay [5] was inactive. Moreover, the Potency entry in assay [2], in assay [4], in [6], in assay [7], in [8] and in assay [9] was “inactive” each time. The Potency result in [10], in assay [11], in assay [17], in assay [15] and in [16] was “inactive” throughout. In assay [12], the Potency was 35.6 µM (active).

For `CCC1(c2ccccc2)CCC(=O)NC1=O` (stereo not given), the call in assay [1], in assay [3] and in [5] was inactive. Further, the Potency entry in assay [2], in [4], in assay [6], in assay [7], in assay [8] and in [9] was “inactive” throughout. In addition, the Potency entry in [10], in [13], in assay [14], in [15] and in assay [16] was “inactive” in each case. In addition, in assay [18], the max activation was -0.631% (inactive). In addition, the Potency in assay [12] is 38.9 µM (active).

As to `CCC1(c2ccccc2)C(=O)N(COC)C(=O)N(COC)C1=O`, the outcome in [1], in assay [3] and in assay [5] was inactive. Moreover, the Potency result in assay [2], in assay [4], in assay [6], in assay [7], in assay [8] and in assay [9] was “inactive” throughout. Besides, the Potency entry in [10], in assay [11], in [17], in [14] and in assay [15] was “inactive” each time. Moreover, in [18], the max activation is 3% (inactive). In assay [12], the Potency was 6.92 µM (active).

Consider `O=C(NC(O)C(Cl)(Cl)Cl)NC(O)C(Cl)(Cl)Cl` (stereo not given), for which the outcome in [1], in assay [3] and in assay [5] was inactive. The Potency entry in assay [2], in assay [4], in assay [6], in assay [7], in [19] and in [8] was “inactive” in each case. In addition, the Potency result in assay [10], in assay [11], in assay [12], in assay [13], in assay [14] and in [15] was “inactive” each time. In assay [16], the Potency result is “inactive”. The max activation in [18] was -0.374% (inactive).

As for `CC(Cc1ccccc1)NCCCCl` (stereo not given), the molecule was called inactive in assay [1], in assay [3] and in assay [5]. Further, the Potency result in [2], in [4], in [6], in assay [7], in assay [8] and in assay [9] was “inactive” each time. Besides, the Potency result in assay [10], in assay [11], in assay [12], in [13] and in assay [14] was “inactive” in each case. In addition, the Potency is 1.74 µM (active) in assay [17] and 15.1 µM (active) in assay [15].

`CC(C)C(C)(N)C#N` (stereo not given): the molecule was classed as inactive in [1], in assay [3] and in assay [5]. Also, the Potency result in [2], in assay [4], in [6], in assay [7], in [8] and in assay [9] was “inactive” throughout. Further, the Potency entry in assay [10], in assay [11], in assay [17], in assay [12], in assay [13] and in [14] was “inactive” each time. Besides, the Potency result in assay [15] and in assay [16] was “inactive” throughout.

As to `O=C(CCl)NCO`, the molecule was classed as inactive in assay [1], in [3] and in assay [5]. Further, the Potency entry in [2], in assay [4], in assay [6], in [7], in assay [8] and in [9] was “inactive” each time. For the same molecule, the Potency result in assay [10], in assay [11], in assay [17], in [12], in assay [13] and in assay [14] was “inactive” in each case. Moreover, the Potency result in assay [15] and in assay [16] was “inactive” in each case.
